Test results from PubChem BioAssay (NCI).
Compounds without any hit were thinned out: in the full panel of roughly 83,000, 20% have a hit.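 How to read the values: 0–100, growth inhibition (40 = 60% inhibited); 0, no net growth; -100 to 0, cell death (-40 = 40% of starting cells died; -100 = all dead).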 Calls of active or inactive are those of the source. The calls were made as follows: active = growth percent below 10; inactive = the rest.

How the values were obtained:
Test in all cases: NCI-60 one-dose screen, 48 h (100 = growth as untreated, 0 = no growth, -100 = all killed)
Conditions in all cases: 10 µM unless noted
NCI-H23 lung = tested on: NCI-H23 lung
NCI-H226 lung = tested on: NCI-H226 lung
NCI-H322M lung = tested on: NCI-H322M lung
HOP-62 NSCLC = tested on: HOP-62 NSCLC
NCI-H460 lung = tested on: NCI-H460 lung
HOP-92 NSCLC = tested on: HOP-92 NSCLC
NCI-H522 lung = tested on: NCI-H522 lung
A549/ATCC NSCLC = tested on: A549/ATCC NSCLC
786-0 renal = tested on: 786-0 renal
COLO 205 colon = tested on: COLO 205 colon
DU-145 prostate = tested on: DU-145 prostate
K-562 leukemia = tested on: K-562 leukemia
MALME-3M melanoma = tested on: MALME-3M melanoma
MDA-MB-231 breast = tested on: MDA-MB-231 breast
RXF 393 renal = tested on: RXF 393 renal
SF-268 CNS = tested on: SF-268 CNS
SF-295 CNS = tested on: SF-295 CNS
SF-539 CNS = tested on: SF-539 CNS
UACC-257 melanoma = tested on: UACC-257 melanoma
M14 melanoma = tested on: M14 melanoma

Measured: growth

CCOC(=O)Cn1c(C)c(/C=N/NC(=O)c2cc3c(ccc4ccccc43)o2)c2ccccc21
inactive: NCI-H23 lung 27.7% | NCI-H226 lung 19.4% | NCI-H322M lung 41.5% | HOP-62 NSCLC 26.5% | HOP-92 NSCLC 60.5% | A549/ATCC NSCLC 21.8% | 786-0 renal 20.7% | DU-145 prostate 11.2% | K-562 leukemia 10.9% | MALME-3M melanoma 70.8% | MDA-MB-231 breast 38.8% | SF-268 CNS 35.7% | SF-295 CNS 19.3% | UACC-257 melanoma 41.5% | M14 melanoma 16.8%
active: NCI-H460 lung 5.99% | NCI-H522 lung -25.5% | COLO 205 colon -39.9% | RXF 393 renal -11.1% | SF-539 CNS -14.1%

O=C(Nc1ccc(OS(=O)(=O)c2ccc(F)cc2)cc1)c1ccc(Cl)cc1
inactive: NCI-H23 lung 94% | NCI-H226 lung 99.5% | NCI-H322M lung 92.6% | HOP-62 NSCLC 101% | NCI-H460 lung 101% | HOP-92 NSCLC 101% | NCI-H522 lung 83.6% | A549/ATCC NSCLC 94.1% | 786-0 renal 104% | COLO 205 colon 114% | DU-145 prostate 107% | K-562 leukemia 81.1% | MALME-3M melanoma 96.9% | MDA-MB-231 breast 104% | RXF 393 renal 109% | SF-268 CNS 101% | SF-295 CNS 105% | SF-539 CNS 108% | UACC-257 melanoma 100% | M14 melanoma 98%

Nc1nc(-c2cccc3ccccc23)cc2ccccc12
inactive: NCI-H23 lung 11.1% | NCI-H322M lung 46.5% | HOP-62 NSCLC 13.7% | HOP-92 NSCLC 19% | A549/ATCC NSCLC 28.7% | 786-0 renal 20.9% | MALME-3M melanoma 82.2% | MDA-MB-231 breast 20.7% | SF-268 CNS 23.7% | UACC-257 melanoma 56.6%
active: NCI-H226 lung -7.36% | NCI-H460 lung 0.0786% | NCI-H522 lung -34.3% | COLO 205 colon -18.4% | DU-145 prostate 7.32% | K-562 leukemia -43.8% | RXF 393 renal -4.3% | SF-295 CNS -50.2% | SF-539 CNS -35.9% | M14 melanoma -29.5%

CC1Cc2ccccc2N1NC(=O)c1ccc(Cl)c(S(N)(=O)=O)c1 (stereo not given)
inactive: NCI-H23 lung 96.8% | NCI-H226 lung 97.8% | NCI-H322M lung 95.2% | HOP-62 NSCLC 95.8% | NCI-H460 lung 111% | HOP-92 NSCLC 44.9% | NCI-H522 lung 88% | A549/ATCC NSCLC 107% | 786-0 renal 96.6% | COLO 205 colon 108% | DU-145 prostate 108% | K-562 leukemia 103% | MALME-3M melanoma 94.2% | MDA-MB-231 breast 104% | RXF 393 renal 108% | SF-268 CNS 106% | SF-295 CNS 101% | SF-539 CNS 105% | UACC-257 melanoma 102% | M14 melanoma 98.2%

NCCCNc1nc2ccccc2c2c(=O)c3cc(OC(F)(F)F)ccc3sc12
active: NCI-H460 lung -76.6% | NCI-H522 lung -14.4% | A549/ATCC NSCLC -43.3% | COLO 205 colon -52.7% | DU-145 prostate -10.7% | K-562 leukemia -34.7% | MDA-MB-231 breast -43.2% | SF-539 CNS -72% | M14 melanoma -26.4%
inactive: NCI-H23 lung 48.3% | NCI-H226 lung 85.7% | NCI-H322M lung 49.1% | HOP-62 NSCLC 51.6% | HOP-92 NSCLC 17.3% | 786-0 renal 57.5% | MALME-3M melanoma 80.9% | RXF 393 renal 60.7% | SF-268 CNS 51% | SF-295 CNS 33.4% | UACC-257 melanoma 104%

Cc1cccc(NC2=C(Cl)C(=O)c3nc(C)ccc3C2=O)c1
active: NCI-H23 lung -27.8% | NCI-H226 lung -0.0359% | NCI-H460 lung 5.47% | HOP-92 NSCLC -68.7% | NCI-H522 lung -24% | 786-0 renal 3.53% | DU-145 prostate -80.2% | K-562 leukemia 2.91% | MALME-3M melanoma -75.3% | MDA-MB-231 breast -75.1% | RXF 393 renal -19.8% | SF-539 CNS -79% | UACC-257 melanoma -80.2% | M14 melanoma -45%
inactive: NCI-H322M lung 13.5% | HOP-62 NSCLC 42.8% | A549/ATCC NSCLC 16.7% | COLO 205 colon 111% | SF-268 CNS 58.2% | SF-295 CNS 12.7%

COc1ccc(C(=O)n2nc(-c3ccccc3)nc2N)cc1OC
inactive: NCI-H23 lung 93.9% | NCI-H226 lung 79.9% | NCI-H322M lung 89.1% | HOP-62 NSCLC 79.7% | NCI-H460 lung 98.3% | HOP-92 NSCLC 67% | NCI-H522 lung 85.4% | A549/ATCC NSCLC 95.1% | 786-0 renal 96.1% | COLO 205 colon 103% | DU-145 prostate 104% | K-562 leukemia 80.1% | MALME-3M melanoma 102% | MDA-MB-231 breast 85.1% | RXF 393 renal 98.3% | SF-268 CNS 95.4% | SF-295 CNS 103% | SF-539 CNS 91% | UACC-257 melanoma 98.4% | M14 melanoma 105%

CC(C)(C)NC(=O)C(OC(=O)c1cccc(Cl)c1)c1ccc(Cl)cc1 (stereo not given)
inactive: NCI-H23 lung 101% | NCI-H226 lung 94.9% | NCI-H322M lung 98% | HOP-62 NSCLC 80.9% | NCI-H460 lung 106% | HOP-92 NSCLC 93.8% | NCI-H522 lung 71.1% | A549/ATCC NSCLC 90.9% | 786-0 renal 99.2% | COLO 205 colon 103% | DU-145 prostate 103% | K-562 leukemia 92.5% | MALME-3M melanoma 103% | MDA-MB-231 breast 112% | RXF 393 renal 111% | SF-268 CNS 100% | SF-295 CNS 98.1% | SF-539 CNS 95.1% | UACC-257 melanoma 97.1% | M14 melanoma 94.1%

COc1cc(/C=C/c2c(C(C)=O)c(C)nc3ccccc23)cc(OC)c1OC
inactive: NCI-H23 lung 52.8% | NCI-H226 lung 52.4% | NCI-H322M lung 51.3% | HOP-62 NSCLC 42.4% | NCI-H460 lung 15% | HOP-92 NSCLC 47.8% | NCI-H522 lung 24.6% | A549/ATCC NSCLC 53.4% | 786-0 renal 42.4% | COLO 205 colon 19% | DU-145 prostate 42.1% | K-562 leukemia 13.8% | MALME-3M melanoma 52.5% | MDA-MB-231 breast 43.1% | RXF 393 renal 10.8% | SF-268 CNS 49.3% | SF-295 CNS 20.1% | UACC-257 melanoma 59.6% | M14 melanoma 25.9%
active: SF-539 CNS 7.46%

CCC12CCC[N+]3([O-])CCC4(C(=Nc5ccccc54)C(O)(C(=O)OC)C1)C23 (stereo not given)
inactive: NCI-H23 lung 101% | NCI-H226 lung 106% | NCI-H322M lung 103% | HOP-62 NSCLC 94.5% | NCI-H460 lung 111% | HOP-92 NSCLC 94.4% | NCI-H522 lung 115% | A549/ATCC NSCLC 114% | 786-0 renal 106% | COLO 205 colon 118% | DU-145 prostate 103% | K-562 leukemia 109% | MALME-3M melanoma 104% | MDA-MB-231 breast 103% | RXF 393 renal 113% | SF-268 CNS 96.2% | SF-295 CNS 102% | SF-539 CNS 103% | UACC-257 melanoma 115% | M14 melanoma 96.7%

COc1nc2ccc(C)cc2cc1-c1nc2c(cnn2-c2ccccc2)c(=O)[nH]1
inactive: NCI-H23 lung 80.5% | NCI-H226 lung 92% | NCI-H322M lung 95.9% | HOP-62 NSCLC 70.9% | NCI-H460 lung 80.3% | HOP-92 NSCLC 78.9% | NCI-H522 lung 56.5% | A549/ATCC NSCLC 84.3% | 786-0 renal 95.3% | COLO 205 colon 86.3% | DU-145 prostate 97.2% | K-562 leukemia 34.8% | MALME-3M melanoma 126% | MDA-MB-231 breast 103% | RXF 393 renal 89.4% | SF-268 CNS 93.8% | SF-295 CNS 90.9% | SF-539 CNS 99.9% | UACC-257 melanoma 86.4% | M14 melanoma 71%

CCOC(=O)Nc1ccc(-c2nc(-c3cccc(OC)c3)c(-c3ccnc(Br)c3)[nH]2)cc1
active: 786-0 renal 9.61% | RXF 393 renal -27% | SF-295 CNS -36.1%
inactive: NCI-H23 lung 31.7% | NCI-H226 lung 46.4% | NCI-H322M lung 45.7% | HOP-62 NSCLC 30.2% | NCI-H460 lung 27.2% | HOP-92 NSCLC 42.2% | NCI-H522 lung 30.2% | A549/ATCC NSCLC 36.9% | COLO 205 colon 49.2% | DU-145 prostate 51.9% | K-562 leukemia 11.9% | MALME-3M melanoma 40.5% | MDA-MB-231 breast 41.2% | SF-268 CNS 51.9% | SF-539 CNS 21.7% | UACC-257 melanoma 56.1% | M14 melanoma 36%

COc1ccc2c(c1)c(-c1ccc(-c3cn(C)c4ccc(OC)cc34)o1)cn2C
active: NCI-H522 lung -19.6% | K-562 leukemia 2.25%
inactive: NCI-H23 lung 67.3% | NCI-H226 lung 82.7% | NCI-H322M lung 95.1% | HOP-62 NSCLC 93.2% | NCI-H460 lung 56.8% | HOP-92 NSCLC 38% | A549/ATCC NSCLC 66.4% | 786-0 renal 83.2% | COLO 205 colon 16.3% | DU-145 prostate 107% | MALME-3M melanoma 80.6% | MDA-MB-231 breast 69.1% | RXF 393 renal 66.8% | SF-268 CNS 71.8% | SF-295 CNS 62.2% | SF-539 CNS 18% | UACC-257 melanoma 90% | M14 melanoma 71.2%

O=C1CN(CCN2CC(=O)N(Cc3ccccc3)C(=O)C2)CC(=O)N1Cc1ccccc1
inactive: NCI-H23 lung 97.7% | NCI-H226 lung 107% | NCI-H322M lung 104% | HOP-62 NSCLC 91.2% | NCI-H460 lung 100% | HOP-92 NSCLC 85% | NCI-H522 lung 98.8% | A549/ATCC NSCLC 102% | 786-0 renal 110% | COLO 205 colon 109% | DU-145 prostate 117% | K-562 leukemia 107% | MALME-3M melanoma 103% | MDA-MB-231 breast 102% | RXF 393 renal 108% | SF-268 CNS 103% | SF-295 CNS 109% | SF-539 CNS 115% | UACC-257 melanoma 98.4% | M14 melanoma 109%

Cc1onc2c(-c3ccccc3)n[nH]c(=O)c12
inactive: NCI-H23 lung 100% | NCI-H226 lung 110% | NCI-H322M lung 72.5% | HOP-62 NSCLC 90.2% | NCI-H460 lung 109% | HOP-92 NSCLC 52.3% | NCI-H522 lung 94.4% | A549/ATCC NSCLC 114% | 786-0 renal 95% | COLO 205 colon 146% | DU-145 prostate 110% | K-562 leukemia 69.8% | MALME-3M melanoma 81.5% | MDA-MB-231 breast 100% | RXF 393 renal 122% | SF-268 CNS 121% | SF-295 CNS 97.1% | SF-539 CNS 93.8% | UACC-257 melanoma 122% | M14 melanoma 105%
